# According to the supplement of paper PMC11417369:
# ± gives the standard deviation of the averaged measurements. Over roughly 25,000 sequences, “ln(normalized median fluorescence intensity)” has its median near 10; the highest 2% begin near 12. The entries come from a sample that favours the highest values as a whole.
# Test system: PfAP2-G AP2 domain (GST-tagged)
# Test: gcPBM binding intensity (ln(normalized median fluorescence intensity)); higher = stronger DNA binding
# Outline: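 Probes on an Agilent 4 × 180k array were primer-extended, double-stranded and 36 bp long, taken from intergenic genomic regions, with negative controls added. GST-tagged P. falciparum DNA-binding domains from E. coli, about 25 μg on average, were applied to the array for 1 h in 1× PBS containing 1% milk, 0.2 mg/ml BSA, 0.5% salmon testes DNA and 0.03% Triton X-100. Binding intensity, obtained after Alexa488 anti-GST antibody detection and a 488 nm scan, is the highest Masliner-normalised natural-log median intensity across replicate spots of either probe orientation.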
row,Sequence,gcPBM binding intensity (ln)
1,TATATATATATATTATGTACTCATTTATTATCTTTT [XGTACX_site8051],11.4 ± 1.1
2,AATATAGATATAAAAAGTACATTATATATATATATA [XGTACX_site6899],11.3 ± 0.78
3,AACAAATACGGACACACACACACACTAGAAAAAAAA [CACACA_site4442],11.4 ± 0.86
4,TATATTAATAATAAGTGTACATATATATATATTTTT [XGTACX_site288],11.3 ± 0.81
5,TAAAAAAAAAAATGAACATGCAACAATTGTGATGAA [TGCATGCA_site332],9.74 ± 0.32
6,ATATAAGAACAAAATTGTACATAAATATTTATATAA [XGTACX_site7404],10.8 ± 0.54
7,TTTGCCCAAAAAGGTACACACCACAATGTACATAAA [CACACA_site4599],11.9 ± 1.1
8,TTAAAAATGTGTGTGCGTACATAATATTTCGAAAAA [XGTACX_site8197],11.6 ± 1
9,ATGAACATGTGACAATGTACATTTATATCTTAAGAA [XGTACX_site4960],10.8 ± 0.43
10,AAAACTATTAAATGTAGTACATAATTATTGAAATAA [XGTACX_site8716],11.6 ± 0.91
11,TATATATGTATGTATTGTACAATTAAAAATATGTAT [XGTACX_site3990],10.8 ± 0.43
12,ATATATATTTATAGGTGTACAAAATACTATTTTAGG [XGTACX_site8499],11.3 ± 0.82
13,AAAAAATATAAAACGAGTACATATATAATAAGCAAA [XGTACX_site1360],11.4 ± 0.82
14,AATAATTAAATATATTTATAACAGGAAAATATTTAT [XGTACX_negctrl_site175],10.2 ± 0.16
15,ATATTTATATTTTCATGTACGTATTTTTATATATAT [XGTACX_site8478],11.6 ± 0.96
16,ATTATATTAAAATACACACCCAAATATTAAAAAGAT [CACACA_site5613],10.4 ± 0.19
17,TTGTGTACATATTAAGTGCATATATATATATATATA,11.7 ± 1.2
18,TTTTGTGGAGGATGGTGTACGGTATTGTATTATTAC [XGTACX_site1942],11.1 ± 0.64
19,AGAAATATATATATATATATATATATATATATATAT [TGCATGCA_negctrl_site375],10 ± 0.88
20,AAAAAAATAAAATATATATATATATATATATATATA [GTGCAC_negctrl_site706],9.96 ± 0.89
21,ATAATACCATTAATTTGTACATATATATTATATATA [XGTACX_site4345],10.9 ± 0.49
22,TTGTGTCATATATTTTGTAATCAAAATAATTTTATT [TGCATGCA_negctrl_site307],10.1 ± 0.37
23,AAATTAAAATAAAATAGTACATATATTTATATTTTT [XGTACX_site1687],11.1 ± 0.69

row,Sequence,gcPBM binding intensity (ln)
1,TCAAAAATAAAGATCACACATATATATATATATATA [CACACA_site4381],10.3 ± 0.99
2,GAAAAAAGAAAAAAAAGTACATATATTTAATAAGAC [XGTACX_site6912],11.4 ± 0.86
3,TCACATATATATTAATGTACATATATTTTTTATGTA [XGTACX_site5125],11.2 ± 0.54
4,TTTTGTTTTGTTTTGTTTTGTTTTGTTTTATTTTAT [GTGCAC_negctrl_site383],9.86 ± 0.27
5,TTTGTCATTTTATTATGTACTCAGCATATAGGGGGG [XGTACX_site505],11.7 ± 0.66
6,TATAAACGTATAATATGTACACACACATATATACAA [XGTACX_site1686],11.3 ± 0.94
7,TGCAATATATCAAAGTGTACATGCAATAAAAAAAAA [XGTACX_site652],11.1 ± 0.71
8,TATTTAAATTAATATTGTACATATATTTATAATATA [XGTACX_site6109],11.1 ± 0.71
9,GCTTCTTAATATCATACACACATAGATATATTTATA [CACACA_site5676],9.925 ± 0.078
10,ATAAATGAAAAAAAGCGTACATATAAAAAAATATAT [XGTACX_site5063],11.6 ± 1
11,TATAAAATTATGTGTACACAAATATAACTTTTCTTT [CACACA_site5554],11.7 ± 0.95
12,ATATATATAATTTAAAGTACATATTTAAGAATGAAA [XGTACX_site2238],11.1 ± 0.67
13,ATATATATATATATATGTACTTATATATAATATAGA [XGTACX_site3488],11.2 ± 0.79
14,ATATAGTAAATTGGTAGTACATAAAATGATTTTATG [XGTACX_site4143],11.6 ± 0.95
15,ATGTAAATACATATATGTACACAAATATATATATAT [XGTACX_site3537],11.6 ± 1.1
16,TTCTGTGTGTATTGGCGTACAATTATTTTGCCTACA [XGTACX_site205],11.7 ± 0.83
17,AAGGTATAGAAACACACACACGTGAATATAGTTTAA [CACACA_site5109],10.01 ± 0.028
18,TCTTTTTAATTTATATGTACTTATATTAATTATAAG [XGTACX_site7524],11.4 ± 0.97
19,ATATATATGTGTAAAAGTACATATATTTTGAAATAT [XGTACX_site4024],11.2 ± 0.79
20,AAGTATAAATTAAAATGTACTTATAAAAAAAAAGAA [XGTACX_site7028],11.2 ± 0.72
21,TATACACATATATAAACACACAAAAAAAAAAAAAAA [CACACA_site7041],9.78 ± 0.53
22,TTTTGTTACGGCAAGGAAGTTAAGCATAAATGAATG [GTGCAC_negctrl_site173],10.1 ± 0.16
23,AAACGTGCGTATATGTGTACGCATATATATATATAT [XGTACX_site5252],11.6 ± 1

row,Sequence,gcPBM binding intensity (ln)
1,TGATAATAAGCATACACACACACACTAAAAAAAAAA [CACACA_site6478],10.3 ± 0.43
2,AAATGAAATAAATGTAGTACACATATACAATATATA [XGTACX_site6951],11.7 ± 1.1
3,TAATTATTATTAATAGTACACACTATGGCATTTCAA [CACACA_site2488],11.1 ± 0.84
4,TAAAAATGGGAGGGGTGTACTACACAATAAAATTAT [XGTACX_site5641],11.6 ± 0.95
5,ATAATAATATTGTGTACACAATAATTTGTCAAATCA [CACACA_site6019],11.7 ± 0.86
6,TAAAAAAAAACATATACACACAAAAACGTACACATA [CACACA_site1354],11.8 ± 1.1
7,ATATATTAAAACCTAGTGCATTTGTACATATTTCAA,11 ± 0.52
8,TTTTTCATTTAGCTTTTACACACTATATATTATTGA [CACACA_site7888],9.905 ± 0.064
9,ATTTCTAAATGTTGGTGTACGTTTTTTTATAACCTT [XGTACX_site1752],11.6 ± 1.1
10,TTTTTTATTTGACAAGCACACACTTAAATATATATA [CACACA_site3358],10.2 ± 0.33
11,GCTTTTAAAATAATTGGTACACATGTATAAATTCAA [XGTACX_site2327],11.1 ± 0.69
12,TGAAAATAATTATAGGTGCATAAACATACGGATCTT,10.21 ± 0.021
13,AATAAATAAAGAAGTACACACATATATATATATATA [CACACA_site4314],11.7 ± 1.1
14,ACATATAAAATGTATACACACAAATATTACATATAT [CACACA_site1472],10.1 ± 0.11
15,AAAAATATATTATATGTACACACAAAATTAAGGGAT [CACACA_site8384],11.5 ± 0.83
16,ATATATATATATATATGTACTTATTTATTTTATATA [XGTACX_site8810],11.5 ± 1.1
17,TAATGTATGAAATAAACACACAAGTAAGTACATAAA [CACACA_site2451],11.6 ± 0.98
18,GCACCAAAAAAAAGACGTACAGTTATATTAAAATAG [XGTACX_site8926],11.7 ± 1
19,TCGTATTTAAAATGTAGTACATAATTTGAAAAATAA [XGTACX_site5832],11.6 ± 0.83
20,TTACATATTATACGAAGTACGTACAAATACTTATAT [XGTACX_site8598],11.7 ± 0.81
21,CTTTAACCATATATGTGTACGTATTTTATTCATATT [XGTACX_site6212],11.8 ± 1.1
22,TAAAAAAAAAGAAGCTGTACTAAAAAATTTATATTA [XGTACX_site7408],11.1 ± 0.81
23,TAAATTATTTATAAAGCACACAAGAAAAAATAAAAT [CACACA_site2132],10.2 ± 0.092

row,Sequence,gcPBM binding intensity (ln)
1,TTTCACACTATTTCATGTACACATAAAATTATATAT [XGTACX_site8692],11.4 ± 0.94
2,TGTACAACAATTTTTGCACACACCAAAACATAAAAT [CACACA_site1598],11.1 ± 0.2
3,AAAGAATTTGCATATACACACAAAAAAATATATACA [CACACA_site386],10.03 ± 0.035
4,ATGTATGTAATAAAAAGTACATATGTTCATAATAAA [XGTACX_site842],11.4 ± 0.57
5,TCACTATAATAATTTACACACATTTTAAGAAAATGG [CACACA_site5867],10 ± 0.18
6,TAATATAATAGAAGTGTACACACATATTTATGGGTG [CACACA_site9023],11.6 ± 0.93
7,TTTTTGTTTTTTTTGTGTACTTATCAAATATATATA [XGTACX_site7273],11.6 ± 0.83
8,AAAATTATATATTATAGTACATAAAATTTTGATATA [XGTACX_site994],10.9 ± 0.56
9,ATACATATATAATTATGTACGTATATTTTATATAAC [XGTACX_site4292],11.6 ± 0.91
10,ATAGGCAAAAAGTGTACACATTCATTTATATAAATA [CACACA_site4480],11.7 ± 0.79
11,ATATATATATATGTGTGTACTTATTTATTTATTTGT [XGTACX_site549],11.5 ± 1
12,TAGTAGTTATCATTAACATGCAATAATATTATTTAA [TGCATGCA_site178],9.635 ± 0.035
13,ATATTGTAAGTAAACACACACACATATATATGTATA [CACACA_site8124],9.955 ± 0.035
14,TCTTTAAATTTCTCAACACACAGTTATAAAAAATAA [CACACA_site2856],9.8 ± 0.085
15,TACATACACAAATACACACACAAATACATACACAAA [CACACA_site704],10.2 ± 0.41
16,GATTATTTTATAAGTACACACATTTATATATAATAA [CACACA_site2573],11.5 ± 1.1
17,TAAAATAATAAACAGAAGAAATCATTCATATAAAAA [XGTACX_negctrl_site502],9.635 ± 0.035
18,ATAAAATAAAAGTGTACACAAGAAAATATGTTATGT [CACACA_site6033],11.6 ± 0.79
19,ATTATATTTTTAAGTACACACATATAAATAAATATA [CACACA_site7682],11.4 ± 1
20,ATATTTATAATTTTTTGTACACATTTTTTAAAGATA [XGTACX_site1784],11.4 ± 0.9
21,TATACAAAATAACTAGCACACATATGTATAAACATA [CACACA_site9236],10.2
